Measured values taken from PubChem BioAssay (Tox21).
Inconclusive results are not listed. Calls of active or inactive are those of the source. Unless noted, calls come from the whole dose curve.

Assays:
[1] = qHTS assay to identify small molecule antagonists of the vitamin D receptor (VDR) signaling pathway - cell viability counter screen (AID 743225; active = well fitted curve in the direction sought with a large enough effect in the repeat runs; an effect the other way counts as inactive or inconclusive; note: nearly all actives have a fitted effect of over 50% in size)
How it was run: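 Luminescent cell viability (CellTiter-Glo) in VDR-bla HEK 293T cells after 16 h compound exposure at 37C in the presence of 3 nM final 1-alpha,25-dihydroxy vitamin D3.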

[2] = qHTS assay to identify small molecule agonists of the NFkB signaling pathway - cell viability counter screen (AID 1159515); note: series mostly up to about 61 µM; nearly all actives have a fitted effect of over 55% in size
How it was run: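 Viability in NFkB-bla ME-180 cells was measured by CellTiter-Glo luminescence, 30 min room temperature, in wells already treated 5 hr with compounds and read for reporter FRET.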

[3] = qHTS assay to identify small molecule agonists of the endoplasmic reticulum stress response signaling pathway (AID 1159516; active = well fitted activation curve with a large enough effect in the signal ratio in the repeat runs, not every such curve was filed as active; the % refers to the signal ratio)
How it was run: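 ER stress element reporter (bla) in HeLa. 1,500 cells/well, overnight attachment; 5 hr compound; 2 hr RT substrate; dual-emission fluorescence.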

[4] = qHTS assay to identify small molecule agonists of the endoplasmic reticulum stress response signaling pathway - cell viability counter screen (AID 1159517);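 note: HeLa cells carrying an ER stress response element beta-lactamase reporter; series mostly up to about 61 µM; nearly all actives have a fitted effect of over 50% in size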
How it was run: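 CellTiter-Glo was added to wells already read for beta-lactamase FRET, and luminescence was recorded 30 min later. Cells: ESRE-bla HeLa, 1,500 per well, compound exposure 5 hr at 37 C.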

[5] = qHTS assay to identify small molecule antagonists of the retinoid-related orphan receptor gamma (ROR-gamma) signaling pathway - cell viability counter screen (AID 1159520; active = well fitted curve in the direction sought with a large enough effect in the repeat runs; an effect the other way counts as inactive or inconclusive; note: nearly all actives have a fitted effect of over 50% in size)
How it was run: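 Tet-on ROR gamma CHO cells (1,000/well) were plated 4 hr, given compounds in DMSO for 2 hr at 37 C, then induced with 1 uM final doxycycline for 16 hr. Viability was read as ATP by CellTiter-Glo luminescence after 30 min.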

[6] = target: Nuclear receptor ROR-gamma (Homo sapiens) (UniProt P51449); experiment: qHTS assay to identify small molecule antagonists of the retinoid-related orphan receptor gamma (ROR-gamma) signaling pathway (AID 1159521; active = well fitted curve in the direction sought with a large enough effect in the repeat runs; an effect the other way counts as inactive or inconclusive;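 note: CHO cells with doxycycline inducible ROR-gamma driving an RORE luciferase reporter; top concentration of the series differs between compounds; nearly all actives have a fitted effect of over 50% in size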)
How it was run: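 CHO cells expressing RORγ under a TET-on promoter, luciferase under RORE control. Dox 1 uM final, 16 h; compounds added 2 h prior. Luminescence decrease measured.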

[7] = qHTS assay to identify small molecule agonists of the AP-1 signaling pathway - cell viability counter screen (AID 1159525); note: nearly all actives have a fitted effect of over 55% in size
How it was run: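 ME-180 AP-1-bla, 2500 cells/well, Opti-MEM + 0.5% dialyzed FBS; overnight 37 °C; cpd 15-pt titration, 5 h 37 °C; CellTiter-Glo 30 min RT; luminescence read; normalised to TOAB and DMSO controls.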

[8] = qHTS assay to identify small molecule agonists of the AP-1 signaling pathway (AID 1159526)
[9] = target: Retinoic acid receptor RXR-alpha (Homo sapiens) (UniProt P19793); experiment: qHTS assay to identify small molecule agonists of the RXR signaling pathway (AID 1159527); note: nearly all actives have a fitted effect of over 35% in size; note: potency is the fitted concentration of half-maximal effect
Chain of Retinoic acid receptor RXR-alpha (Homo sapiens) (P19793 whole entry, looked up): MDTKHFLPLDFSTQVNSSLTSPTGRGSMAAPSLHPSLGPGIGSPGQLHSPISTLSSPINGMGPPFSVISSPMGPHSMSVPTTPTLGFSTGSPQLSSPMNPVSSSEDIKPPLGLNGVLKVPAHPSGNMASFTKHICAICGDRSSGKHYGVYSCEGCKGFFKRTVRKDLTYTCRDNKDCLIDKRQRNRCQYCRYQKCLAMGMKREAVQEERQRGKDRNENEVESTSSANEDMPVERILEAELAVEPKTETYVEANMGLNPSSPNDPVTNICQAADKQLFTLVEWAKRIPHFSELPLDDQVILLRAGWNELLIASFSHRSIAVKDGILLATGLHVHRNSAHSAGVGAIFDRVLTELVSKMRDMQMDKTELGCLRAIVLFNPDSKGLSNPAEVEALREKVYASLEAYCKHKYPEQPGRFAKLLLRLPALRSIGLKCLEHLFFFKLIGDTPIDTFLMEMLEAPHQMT
How it was run: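 Beta-lactamase reporter assay, agonist format. Engineered HEK 293T line, charcoal-stripped FBS at 2%, overnight (16 hr) exposure, fluorescence at 460 and 530 nm after 405 nm excitation.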

[10] = qHTS assay to identify small molecule agonists of the RXR signaling pathway - cell viability counter screen (AID 1159529; active = well fitted curve in the direction sought with a large enough effect in the repeat runs; an effect the other way counts as inactive or inconclusive)
How it was run: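 Same-well viability check after the LiveBLAzer FRET read: CellTiter-Glo added, luminescence measured after 30 min at room temperature. Reporter HEK 293T cells had been treated with compounds for 16 hr following a 5 hr preincubation.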

Measured: Potency

CCC1(CCC(C)C)C(=O)NC(=O)NC1=O
inactive: [1] | [2] | [3] | [4] | [5] | [6] | [7] | [8] | [9] | [10]

CCOc1cccc(C2(N3CCN(c4ccccc4)CC3)CCC(C)CC2)c1 (stereo not given)
inactive: [1] | [2] | [3] | [4] | [5] | [6] | [7] | [8] | [9] | [10]

CC(C)(C)N(NC(=O)c1ccc(Cl)cc1)C(=O)c1ccccc1
inactive: [1] | [2] | [3] | [4] | [5] | [6] | [7] | [8] | [9] | [10]

CC(C)(c1ccccc1)c1cc(-n2nc3ccccc3n2)c(O)c(C(C)(C)c2ccccc2)c1
inactive: [1] | [2] | [3] | [4] | [5] | [6] | [7] | [8] | [9] | [10]

CCCC[N+]1(C)[C@@H]2CC(OC(=O)[C@H](CO)c3ccccc3)C[C@H]1[C@@H]1O[C@@H]12 (stereo not given in full)
inactive: [1] | [2] | [3] | [4] | [5] | [6] | [7] | [8] | [9] | [10]

C=CCOCC1CO1 (stereo not given)
inactive: [1] | [2] | [3] | [4] | [5] | [6] | [7] | [8] | [9] | [10]

C#CC(O)(C=CCl)CC (stereo not given)
inactive: [1] | [2] | [3] | [4] | [5] | [6] | [7] | [8] | [9] | [10]

CCC(C)(C)O
inactive: [1] | [2] | [3] | [4] | [5] | [6] | [7] | [8] | [9] | [10]

COc1ccccc1N1CCNCC1
inactive: [1] | [2] | [3] | [4] | [5] | [6] | [7] | [8] | [9] | [10]

COc1ccc(C(O)(c2cncnc2)C2CC2)cc1 (stereo not given)
inactive: [1] | [2] | [3] | [4] | [5] | [6] | [7] | [8] | [9] | [10]

CC(C)(C)NCC(O)c1ccccc1Cl (stereo not given)
inactive: [1] | [2] | [3] | [4] | [5] | [6] | [7] | [8] | [9] | [10]

C1CCNCC1
inactive: [1] | [2] | [3] | [4] | [5] | [6] | [7] | [8] | [9] | [10]

Nc1ccc2c(c1)Cc1ccccc1-2
inactive: [1] | [2] | [3] | [4] | [5] | [6] | [7] | [8] | [9] | [10]

CN1C(=O)CN=C(c2ccccc2)c2cc([N+](=O)[O-])ccc21
inactive: [1] | [2] | [3] | [4] | [5] | [6] | [7] | [8] | [9] | [10]

O=S(=O)(Cl)Cl
inactive: [1] | [2] | [3] | [4] | [5] | [6] | [7] | [8] | [9] | [10]

C=CCN1C[C@H](C)N([C@H](c2ccc(C(=O)N(CC)CC)cc2)c2cccc(OC)c2)C[C@H]1C
inactive: [1] | [2] | [3] | [4] | [5] | [6] | [7] | [8] | [9] | [10]

Cc1nc(N(C)C)nc(OC(=O)N(C)C)c1C
inactive: [1] | [2] | [3] | [4] | [5] | [6] | [7] | [8] | [9] | [10]

C[N+]1(CCF)[C@@H]2CC[C@H]1CC(OC(=O)C(O)(c1ccccc1)c1ccccc1)C2 (stereo not given in full)
inactive: [1] | [2] | [3] | [4] | [5] | [6] | [7] | [8] | [9] | [10]

CC(C)(C)NCC(O)c1cc(Cl)c(N)c(C(F)(F)F)c1 (stereo not given)
inactive: [1] | [2] | [3] | [4] | [5] | [6] | [7] | [8] | [9] | [10]

CCCN(CCC)C(=O)Cc1c(-c2ccc(Cl)cc2)nc2ccc(Cl)cn12
inactive: [1] | [2] | [3] | [4] | [5] | [6] | [7] | [8] | [9] | [10]

CN(C1CCCCC1)C1CCCCC1
inactive: [1] | [2] | [3] | [4] | [5] | [6] | [7] | [8] | [9] | [10]

C=C(Cl)Cl
inactive: [1] | [2] | [3] | [4] | [5] | [6] | [7] | [8] | [9] | [10]

Cc1cccc(C)c1NC1=NCCCS1
inactive: [1] | [2] | [3] | [4] | [5] | [6] | [7] | [8] | [9] | [10]

CC(C)C1(C)N=C(c2ncccc2C(=O)O)NC1=O (stereo not given)
active: [9] 43.5 µM
inactive: [1] | [2] | [3] | [4] | [5] | [6] | [7] | [8] | [10]

O=C(O)C(F)(F)C(F)(F)C(F)(F)C(F)(F)C(F)(F)F
inactive: [1] | [2] | [3] | [4] | [5] | [6] | [7] | [8] | [9] | [10]
